Measured values from PubChem BioAssay (NCI).
About 79,000 compounds went through this panel and 15% of them were active in at least one assay; those are over-represented in the sample as a whole. Cut-off read from the data, not from the text of the source: active = growth inhibition above about 70%; inactive = the rest.

What was measured:
[1] = NCI Yeast Anticancer Drug Screen. Data for the rad50 strain (AID 155);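 note: 0% = growth of vehicle-only cultures of the same strain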; conditions: S. cerevisiae rad50 strain growth inhibition; at 50.0 µM; stronger effect = higher value
Outline: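 Relative growth inhibition (compound vs vehicle) was measured in yeast with a defined repair-gene alteration.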

[2] = NCI Yeast Anticancer Drug Screen. Data for the mec2-1 strain (AID 157); conditions: S. cerevisiae mec2-1 strain, at 50.0 µM, stronger effect = higher value
Outline: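 Strain: mec2-1 (DNA repair/cell cycle alteration). Compound exposure, then growth measured; inhibition expressed relative to vehicle.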

[3] = NCI Yeast Anticancer Drug Screen. Data for the sgs1 mgt1 strain (AID 161);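 note: 0% = growth of cultures given vehicle only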; conditions: S. cerevisiae sgs1 mgt1 strain, at 50.0 µM, stronger effect = higher value
Outline: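 Test agents were incubated with a DNA-repair-mutant yeast strain. Growth was then read and compared against vehicle-treated controls.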

[4] = NCI Yeast Anticancer Drug Screen. Data for the cln2 rad14 strain (AID 165);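 note: 0% = growth equal to vehicle treated cultures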; conditions: S. cerevisiae cln2 rad14 strain, at 50.0 µM, stronger effect = higher value
Outline: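 Compounds are applied to the cln2 rad14 yeast strain, and growth is then compared with that of vehicle-treated cultures to give inhibition.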

[5] = NCI Yeast Anticancer Drug Screen. Data for the bub3 strain (AID 167); conditions: S. cerevisiae bub3 mutant strain, at 50.0 µM, stronger effect = higher value
Outline: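 Screening used yeast with an engineered genetic alteration affecting cell cycle control. Compound-exposed cultures were compared with vehicle cultures, and reduced growth was taken as inhibition.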

[6] = NCI Yeast Anticancer Drug Screen. Data for the mlh1 rad18 strain (AID 175); conditions: S. cerevisiae mlh1 rad18 strain growth inhibition; at 50.0 µM; stronger effect = higher value
Outline: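 Read-out is yeast growth inhibition, calculated against vehicle-only controls. The compound was applied to a strain engineered with DNA damage repair alterations.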

Measured: growth inhibition

O=[N+]([O-])NC1=NCCN1CCCl
inactive: [1] -17.2% | [2] -13.6% | [3] -4.6% | [4] -25.1% | [5] -12.6% | [6] 9.15%

Cc1cc(S(=O)(=O)F)ccc1NC(=O)/C=C/c1ccc([N+](=O)[O-])cc1
inactive: [1] 8.95% | [2] 4% | [3] 0.75% | [4] 0.55% | [5] 21.4% | [6] -8.15%

CCC12C=CCN3CCC4(C(=C(C(=O)OC)C1)Nc1ccccc14)[C@H]32 (some centres not stated)
inactive: [1] 6.7% | [2] 6% | [3] 6% | [4] -8% | [5] 7.25% | [6] 0.8%

CN(C)C(=O)Oc1ccc([N+](=O)[O-])cc1OC(=O)N(C)C
inactive: [1] 2.4% | [2] -5.25% | [3] 0.8% | [4] -8.65% | [5] 9.95% | [6] -4.05%

CNC(Cc1ccccc1)c1cccc(OC)c1O (configuration not stated)
inactive: [1] -7.55% | [2] -25.6% | [3] -53.6% | [4] -28.4% | [5] -14.2% | [6] -10.8%

CN(C)c1ccc([N+](=O)[O-])c([N+](=O)[O-])c1
inactive: [1] -14.8% | [2] -12.5% | [3] -7.75% | [4] 7.95% | [5] -12.4% | [6] -3.05%

CCOC(C(=O)O)(c1ccccc1)c1ccccc1
inactive: [1] -0.55% | [2] 22.2% | [3] 18.5% | [4] -10.1% | [5] 19.5% | [6] 22.8%

Cc1ccc([NH-])cc1.Cc1ccc([NH-])cc1.[Cl][Pt+2][Cl]
inactive: [1] -31.7% | [2] -6.8% | [3] 3.95% | [4] -61.7% | [5] 3.55% | [6] -11.3%

CC(Cc1cccc2c1Nc1ccccc1S2)N(C)CCO (configuration not stated)
inactive: [1] -60.2% | [2] -40.5% | [3] -28.6% | [4] -5.25% | [5] -25.4% | [6] -30.1%

Cn1cnnc1[N+](=O)[O-]
inactive: [1] 1.75% | [2] 5.85% | [3] -11.4% | [4] -1.1% | [5] 3.25% | [6] 15.7%

CC(C)CCCC(C)C1CCC2C3CC=C4CC([Se][As](C)C)CCC4(C)C3CCC12C (configuration not stated)
inactive: [1] 11.1% | [2] -0.1% | [3] 8.55% | [4] 14.7% | [5] 0.6% | [6] -7.4%

C=C1OC(OC)CC(N=[N+]=[N-])C1O (configuration not stated)
inactive: [1] -14.1% | [2] -2.9% | [3] -6.4% | [4] -5.3% | [5] 2.45% | [6] -15.6%

COc1cc(O)c([N+](=O)[O-])cc1[N+](=O)[O-]
inactive: [1] -6.4% | [2] 0.35% | [3] -2.9% | [4] 0% | [5] 18.9% | [6] 5.05%

CC1=CC(=Nc2ccc(N(CCCl)CCCl)cc2)C=C(C)C1=O
inactive: [1] 3.2% | [2] -16.6% | [3] 12.2% | [4] 13.8% | [5] 8.15% | [6] 37.1%

CCC(CCl)NC(CC(C)C)CC(C)C (configuration not stated)
inactive: [1] -1.95% | [2] 2.95% | [3] -6.75% | [4] -10.5% | [5] -4.7% | [6] -10.8%

CN1C(=O)c2ccccc2NC(=O)C12O[C@@H]2c1ccccc1 (some centres not stated)
inactive: [1] 0.05% | [2] -19.7% | [3] -4.95% | [4] 14.3% | [5] -9.7% | [6] -16.9%

CC(=O)OCC1OC([Se-])C(OC(C)=O)C(OC(C)=O)C1OC(C)=O.N#CCC[PH+](CCC#N)CCC#N.[Au+] (configuration not stated)
inactive: [1] 7.35% | [2] 6.75% | [3] -4.55% | [4] -15.8% | [5] 1.75% | [6] 10.1%

O=[N+]([O-])c1ccc(/C=C/C=C/C=C/C=C/c2ccc(S(=O)(=O)F)cc2Cl)c(Cl)c1
inactive: [1] -1.05% | [2] -2.85% | [3] -14.8% | [4] 7.15% | [5] -10.3% | [6] -1.2%

COc1cc(C=O)cc(OC)c1OC
inactive: [1] 1.45% | [2] -10.6% | [3] 5.25% | [4] -14.1% | [5] -7.1% | [6] -20.1%

COc1cc(C)c(OP(=O)(OC)OC)cc1C
inactive: [1] 15.3% | [2] 0.7% | [3] 13.6% | [4] 59.1% | [5] 1.7% | [6] -0.65%

CC1OC(OC2CCC3(C=O)C4CCC5(C)C(C6=CC(=O)OC6)CCC5(O)C4CCC3(O)C2)C(O)C(O)C1O (configuration not stated)
inactive: [1] 14.3% | [2] -8.35% | [3] -5.65% | [4] 13.5% | [5] -9.15% | [6] -4.3%

CC(I)C(N)=O (configuration not stated)
inactive: [1] -16.6% | [2] -19.7% | [3] -19.5% | [4] -4.15% | [5] -4% | [6] -17%

CCOc1ccccc1C=C(C#N)C#N
inactive: [1] -2.25% | [2] 6% | [3] 19.1% | [4] 12.2% | [5] 1.75% | [6] -4.15%

CC[N+]1(CC)CC[N+](CC)(CC)CC1 (tested in a mixture with another compound)
inactive: [1] 6.1% | [2] -28.8% | [3] 4.85% | [4] 0.45% | [5] -0.95% | [6] 29.1%

O=C1CCCN1CC#CCN1C[C@@H]2C3CCC(C3)[C@@H]2C1
inactive: [1] -2.8% | [2] -8.5% | [3] 6.25% | [4] 29.4% | [5] 17% | [6] 27.6%

CCOC(=O)C1C(c2ccco2)C2(C#N)C(=N)OC1(C)C2(C#N)C#N (configuration not stated)
inactive: [1] 3.45% | [2] 12.3% | [3] -39.5% | [4] -0.9% | [5] -36.8% | [6] -52%

O=C(c1ccccc1)c1ccc2n[se]nc2c1
inactive: [1] -32.4% | [2] 10.2% | [3] 18.2% | [4] 4.65% | [5] 17.1% | [6] 25.5%

O=C(c1cc(N(CCCl)CCCl)c([N+](=O)[O-])cc1[N+](=O)[O-])N1CCOCC1
inactive: [1] -1.6% | [2] -3.55% | [3] 13.2% | [4] 3.55% | [5] 19.3% | [6] -3.75%

CC1=C(C)C(=O)O[C@@H]([C@](C)(O)[C@]2(O)CC[C@@]3(O)[C@@H]4C[C@H](O)[C@]5(O)[C@@H](O)C=CC(=O)[C@]5(C)[C@H]4CC[C@]23C)C1
inactive: [1] 21.9% | [2] 11.2% | [3] 7.1% | [4] 23.2% | [5] 9.5% | [6] -52.8%

C/C(=N\NS(=O)(=O)c1ccc(C)cc1)C(CN(C)C)C(c1ccccc1)c1c(O)c2ccccc2oc1=O (configuration not stated)
inactive: [1] 59.9% | [2] 42.2% | [3] 65.2% | [4] 52.9% | [5] 54.7% | [6] 51.9%

O=NNc1ccc(C(F)(F)F)cn1
inactive: [1] -7.95% | [2] -6.95% | [3] -17.9% | [4] -5.75% | [5] -17.4% | [6] -15.2%

CC1(C)CN=C(NN=C(/C=C/c2ccc(C(F)(F)F)cc2)/C=C/c2ccc(C(F)(F)F)cc2)NC1
inactive: [1] 21.6% | [2] 10.4% | [3] 15.3% | [4] 20.2% | [5] 32.2% | [6] 46.8%

CC(=O)CCNC1(c2ccccc2)CCCCC1
inactive: [1] 3.6% | [2] 2.95% | [3] -2.65% | [4] -0.65% | [5] -2.5% | [6] -2.9%

O=CC1(c2ccccc2)CCNCC1
inactive: [1] -0.95% | [2] 3.85% | [3] 15.5% | [4] 6.35% | [5] 0.85% | [6] 8.85%

CC(=O)Nc1nc2c(ncn2C2OCC(OC(C)=O)C(OC(C)=O)C2OC(C)=O)c(=O)[nH]1 (configuration not stated) (tested in a mixture with another compound)
inactive: [1] 4.1% | [2] -4.35% | [3] 2.65% | [4] -6.9% | [5] 6.1% | [6] 6.95%

Cc1cccc(C#N)c1
inactive: [1] 3.55% | [2] -26.1% | [3] 1.2% | [4] -1.4% | [5] -7% | [6] -0.05%

CC(NC1=NCCO1)c1ccsc1 (configuration not stated)
inactive: [1] 21.9% | [2] 12.6% | [3] 3.5% | [4] 14.8% | [5] 3.75% | [6] -24.1%
